Experimental data: PubChem BioAssay AID1159580 (chemical genetic matrix, 2015)
Values joined by “and” are separate entries in the source; they are usually repeats but may differ in a detail not shown here. Equal entries are not always repeated. Out of some 5,500 compounds screened, about 2,000 (36%) were called active. Roughly 18% stayed inconclusive and do not appear here. Cut-off read from the data, not from the text of the source: active = normalized growth mostly below about 0.91 (no sharp cut-off); inconclusive = no clear call, values can overlap the other calls; inactive = mostly above about 0.92. Some of the results follow.

Experiment: chemical genetic growth profiling, strain panel (AID 1159580);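 note: tested at 20 µM; growth read once vehicle control cultures reached saturation at 30 °C; 1 = growth at the plate median or of vehicle wells; lower values mean less growth of the strain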
Conditions: growth OD

Measured: normalized growth

Nc1nc(N)c2nc(CNc3ccc(C(=O)NC(CCC(=O)O)C(=O)O)cc3)cnc2n1 (stereo unspecified)
inactive: S. cerevisiae deletion strains, locus YKL009W, strain mrt4, hits give low values 0.972 | S. cerevisiae deletion strains, locus YKL068W, hits give low values 0.981 | S. cerevisiae deletion strains, locus YKL085W, strain MDH1 (second series), hits give low values 0.986 | S. cerevisiae deletion strains, locus YKL085W, strain MDH1, hits give low values 0.986 | S. cerevisiae deletion strains, locus YKL160W, strain elf1, hits give low values 0.968 | S. cerevisiae deletion strains, locus YKL190W, strain CNB1, hits give low values 1.01 | S. cerevisiae deletion strains, locus YKR001C, strain vps1, hits give low values 0.989 | S. cerevisiae deletion strains, locus YKR026C, strain gcn3, hits give low values 0.997 | S. cerevisiae deletion strains, locus YKR091W, strain srl3, hits give low values 0.99 | S. cerevisiae deletion strains, locus YLL001W, strain dnm1, hits give low values 0.941 | S. cerevisiae deletion strains, locus YLL026W, hits give low values 0.996 | S. cerevisiae deletion strains, locus YLL041C, strain sdh2, hits give low values 0.971 | S. cerevisiae deletion strains, locus YLR027C, strain aat2, hits give low values 1 | S. cerevisiae deletion strains, locus YLR039C, strain RIC1, hits give low values 1.01 | S. cerevisiae deletion strains, locus YLR058C, strain SHM2, hits give low values 1 | S. cerevisiae deletion strains, locus YLR102C, strain apc9, hits give low values 0.972 | S. cerevisiae deletion strains, locus YLR221C, strain rsa3, hits give low values 1.06 | S. cerevisiae deletion strains, locus YLR258W, strain gsy2, hits give low values 0.974 | S. cerevisiae deletion strains, locus YLR262C, strain YPT6 (second series), hits give low values 1.03 | S. cerevisiae deletion strains, locus YLR262C, strain YPT6, hits give low values 0.952 | S. cerevisiae deletion strains, locus YLR268W, strain sec22, hits give low values 0.977 | S. cerevisiae deletion strains, locus YLR320W, strain mms22, hits give low values 1.05 | S. cerevisiae deletion strains, locus YLR330W, strain CHS5, hits give low values 1.01 | S. cerevisiae deletion strains, locus YLR342W, strain FKS1 (second series), hits give low values 1.07 | S. cerevisiae deletion strains, locus YLR342W, strain FKS1, hits give low values 1.01 | S. cerevisiae deletion strains, locus YLR357W, strain rsc2, hits give low values 0.963 | S. cerevisiae deletion strains, locus YLR370C, strain arc18, hits give low values 0.99 | S. cerevisiae deletion strains, locus YLR371W, strain rom2, hits give low values 0.973 | S. cerevisiae deletion strains, locus YLR384C, strain iki3, hits give low values 0.988 | S. cerevisiae deletion strains, locus YLR418C, strain cdc73, hits give low values 1.02 | S. cerevisiae deletion strains, locus YML016C, strain PPZ1, hits give low values 0.992 | S. cerevisiae deletion strains, locus YML032C, strain rad52, hits give low values 1.01 | S. cerevisiae deletion strains, locus YML120C, strain ndi1, hits give low values 0.979 | S. cerevisiae deletion strains, locus YML124C, strain tub3, hits give low values 0.988 | S. cerevisiae deletion strains, locus YMR058W, strain fet3, hits give low values 0.984 | S. cerevisiae deletion strains, locus YMR078C, strain ctf18, hits give low values 0.974 | S. cerevisiae deletion strains, locus YMR125W, strain sto1, hits give low values 0.967 | S. cerevisiae deletion strains, locus YMR129W, hits give low values 1 | S. cerevisiae deletion strains, locus YMR205C, strain PFK2, hits give low values 0.965 | S. cerevisiae deletion strains, locus YMR223W, strain ubp8, hits give low values 0.989 | S. cerevisiae deletion strains, locus YMR231W, strain pep5, hits give low values 1 | S. cerevisiae deletion strains, locus YMR263W, strain SAP30, hits give low values 0.99 and 1 | S. cerevisiae deletion strains, locus YMR307W, strain GAS1, hits give low values 1.16 | S. cerevisiae deletion strains, locus YNL067W, strain RPL9B, hits give low values 0.975 | S. cerevisiae deletion strains, locus YNL071W, strain lat1, hits give low values 0.998 | S. cerevisiae deletion strains, locus YNL128W, strain TEP1, hits give low values 1 | S. cerevisiae deletion strains, locus YNL153C, strain GIM3, hits give low values 1 | S. cerevisiae deletion strains, locus YNL175C, strain NOP13, hits give low values 0.989 | S. cerevisiae deletion strains, locus YNL197C, strain WHI3, hits give low values 0.956 | S. cerevisiae deletion strains, locus YNL209W, strain ssb2, hits give low values 0.987 | S. cerevisiae deletion strains, locus YNL224C, strain SQS1, hits give low values 0.981 | S. cerevisiae deletion strains, locus YNL233W, strain BNI4, hits give low values 1.01 | S. cerevisiae deletion strains, locus YNL248C, strain rpa49, hits give low values 1.02 | S. cerevisiae deletion strains, locus YNL250W, strain rad50, hits give low values 0.945 | S. cerevisiae deletion strains, locus YNL271C, strain bni1, hits give low values 0.984 | S. cerevisiae deletion strains, locus YNL298W, strain CLA4, hits give low values 0.995 | S. cerevisiae deletion strains, locus YNL307C, strain MCK1, hits give low values 0.977 | S. cerevisiae deletion strains, locus YNL322C, strain KRE1 (second series), hits give low values 0.976 | S. cerevisiae deletion strains, locus YNL322C, strain KRE1, hits give low values 0.998 and 1.01 | S. cerevisiae deletion strains, locus YNR049C, strain mso1, hits give low values 0.987 | S. cerevisiae deletion strains, locus YNR052C, strain pop2, hits give low values 0.991 | S. cerevisiae deletion strains, locus YOL006C, strain TOP1, hits give low values 0.981 | S. cerevisiae deletion strains, locus YOL012C, strain htz1 0.761 | S. cerevisiae deletion strains, locus YOL147C, strain pex11, hits give low values 0.998 | S. cerevisiae deletion strains, locus YOR001W, strain rrp6, hits give low values 1.01 | S. cerevisiae deletion strains, locus YOR061W, strain CKA2, hits give low values 0.99 | S. cerevisiae deletion strains, locus YOR069W, strain VPS5, hits give low values 0.992 | S. cerevisiae deletion strains, locus YOR070C, strain gyp1, hits give low values 0.997 | S. cerevisiae deletion strains, locus YOR080W, strain dia2, hits give low values 1.01 | S. cerevisiae deletion strains, locus YOR083W, strain WHI5 (second series), hits give low values 1 | S. cerevisiae deletion strains, locus YOR083W, strain WHI5, hits give low values 0.967 | S. cerevisiae deletion strains, locus YOR106W, strain vam3, hits give low values 0.94 | S. cerevisiae deletion strains, locus YOR136W, strain idh2, hits give low values 0.994 | S. cerevisiae deletion strains, locus YOR144C, strain elg1, hits give low values 1 | S. cerevisiae deletion strains, locus YOR184W, strain ser1, hits give low values 0.99 | S. cerevisiae deletion strains, locus YOR265W, strain rbl2, hits give low values 0.989 | S. cerevisiae deletion strains, locus YOR270C, strain vph1, hits give low values 1.05 | S. cerevisiae deletion strains, locus YOR290C, strain snf2, hits give low values 0.933 | S. cerevisiae deletion strains, locus YOR316C, strain cot1, hits give low values 0.986 | S. cerevisiae deletion strains, locus YPL051W, strain arl3, hits give low values 1 | S. cerevisiae deletion strains, locus YPL055C, strain LGE1, hits give low values 1.02 and 0.989 | S. cerevisiae deletion strains, locus YPL078C, strain atp4, hits give low values 0.955 | S. cerevisiae deletion strains, locus YPL106C, strain sse1, hits give low values 0.956 | S. cerevisiae deletion strains, locus YPL240C, strain hsp82, hits give low values 0.992 | S. cerevisiae deletion strains, locus YPL241C, strain CIN2, hits give low values 1.01 | S. cerevisiae deletion strains, locus YPR119W, strain clb2, hits give low values 0.987 | S. cerevisiae deletion strains, locus YPR141C, strain kar3, hits give low values 0.98 | S. cerevisiae deletion strains, locus YPR163C, strain tif3, hits give low values 1 | S. cerevisiae deletion strains, locus YPR167C, strain met16, hits give low values 0.989 | S. cerevisiae deletion strains, strain wtn01, hits give low values 0.965 | S. cerevisiae strains, strain wild type, hits give low values 1.01
